Reference: the supplement of paper PMC6555819

test system: PPARg:RXRa IVT, anti-PPARg (NR concentration 270 nM, RXRa partner concentration 90 nM); experiment: PBM binding z-score (relative to random genomic background probes); higher = stronger binding; sequences stand for … in GC…GCGATTGACAGCGTAGAATGAAGG
In short: (§1)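 On custom Agilent 4×180K arrays, double-stranded probes with 34-nt variable regions carried direct-repeat seeds, single-nucleotide variants, half-site ablations or random human genomic background. Ligand-free nuclear receptor dimers were applied for 1 h, and binding was read with antibodies against each partner (one per run). Binding z-scores come from regression-normalized fluorescence, with the random background probes as reference.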

| Sequence | PBM binding z-score |
| --- | --- |
| TCTCGGAGGACAGGAAGGTCAGAGCTTTCCAGAG | 0.389 |
| ACTATTAGTTGACTTACGGCAACCGATACGACGC | 0.189 |
| CCGGACAGGTGAAAGGTAACTCAGTCTGGTACGC | 2.68 |
| ATCGAAAGGTCGAAGTGAGTATAGAGAAAGGGAA | 1.01 |
| ATATGTAGGTTATCGGCTCATTCAGTTTGCGCAT | 6.58 |
| CCTTCTGGGCCACGAAAGGTCATTGATTCAGTGA | 5.14 |
| CAAACTAGGTCAAGCTCAAAGTCGGTTTGTGCCA | 8.97 |
| TTACCAAGGTGAAAGGTAGTTGATGCACGCCTTG | 3.26 |
| CCAACTGGGCCACGAAAGGTCATTGATTCAGTGA | 5.79 |
| AGAATGAGGTTATACGTAGATCAGGCAAGAAAGT | 2.33 |
| CAAACCAGGTCAAGGTCAAAGTCGGTTTGTGCCA | 7.16 |
| TCATATAGGTAAACAGGTGAAAGTCCGTAAGTTA | 4.6 |
| CGAACGAGAGCATGAGTTGATAGCAAATGCCGAT | -0.445 |
| ACTTACGGGTCAACGAGGTTATGGCACGCGTATA | 4.51 |
| ATCGACAGGTCGACGAGGTGAGTATACACCGTTT | 0.929 |
| CAAACTAGGTCACAGAGGTCAAAGTCCGTGCGTA | 9.1 |
| CCTACTGGGCCAAAGGTCAATGATTCCAATGCTC | 6.73 |
| GCTGCTAGGTCAAATGATGGTCAGCTAAAGCTCG | 4.16 |
| AGAATGAGTTTATACGTAGATCAGGGAAGAAAGT | 0.0744 |
| TGAATGAGGGTATAAGATCAGGGAACGTTGCAAA | 0.573 |

| Sequence | PBM binding z-score |
| --- | --- |
| CCTCGGAGGACAACAGGAGGTCAGTGCTGCCAGA | 0.469 |
| TAGCCTAGGTCAGATCGGGCCAGTATGCGCTATA | 1.3 |
| CCTTTCGGGTCAAGGTTATAGCACGGGTGGTACG | 3.48 |
| GGAACGAGGGCAAAGCTGATAGCATCTGTCGACG | 2.81 |
| TAGCCTAGGTCATTGGGGCAGTATAGTACGCATC | 4.45 |
| ATCTCTAGGTAAGAGTCAGTTCAGTGAAGAACGC | 1.41 |
| AGAATGAGGTTAAGATCAGGCAAACAGAATACAT | 2.81 |
| TTACGAAGGTGAAGGTCGTTGATCCCTCTGTAGA | 2.62 |
| AGAATTAGGTTATTAAGATCAGGGAATTGCGGTC | 5.44 |
| GGAACGAGGGCATTCCAGTTGATAGCATGGCGAT | 2.32 |
| TCTTGTAGTTCAAAGGTTAAGAAAGCCGAAGCCT | 2.84 |
| AATACAGGGTCACTAGGCCAGCGTAGGTACGAAT | 5.63 |
| CCTACTGGGCCATCAGCTCATTGATATCAACGTT | 3.36 |
| TAGCCTAGGTCATTCAGGGGCCAGTATTGAAAGC | 2.66 |
| TCTTGTAGATCAAAGGTTAGGAAAGCCGAAGCCT | 3.42 |
| GCGACTGAGGCATCAGCAGGTTACCATAACTTAA | -0.559 |
| ACACCAAGGTGATCGTGAGGTCGTTGATACTAAC | 1.04 |
| TAGCCTAGGTCATGGGCCAGTCTACCACGCGAAC | 3.21 |
| CGGCAAAGTTCAACTAAGGTAACGTAAAGCACGC | 1.29 |
| CGTCCAAGGTCAGAAAGGTCAGTGAATGCCGAGT | 3.14 |

test system: PPARg DBDmut:RXRa IVT, anti-PPARg (DBD mutation: PPARg1 K132A/R137A, NR concentration 270 nM, RXRa partner concentration 90 nM); experiment: as above
In short: as §1

| Sequence | PBM binding z-score |
| --- | --- |
| TCTCGGAGGACAGGAAGGTCAGAGCTTTCCAGAG | -1.38 |
| ACTATTAGTTGACTTACGGCAACCGATACGACGC | 0.614 |
| CCGGACAGGTGAAAGGTAACTCAGTCTGGTACGC | -0.561 |
| ATCGAAAGGTCGAAGTGAGTATAGAGAAAGGGAA | 1.1 |
| ATATGTAGGTTATCGGCTCATTCAGTTTGCGCAT | 2.28 |
| CCTTCTGGGCCACGAAAGGTCATTGATTCAGTGA | 1.99 |
| CAAACTAGGTCAAGCTCAAAGTCGGTTTGTGCCA | 4.04 |
| TTACCAAGGTGAAAGGTAGTTGATGCACGCCTTG | 0.619 |
| CCAACTGGGCCACGAAAGGTCATTGATTCAGTGA | -0.114 |
| AGAATGAGGTTATACGTAGATCAGGCAAGAAAGT | 1.04 |
| CAAACCAGGTCAAGGTCAAAGTCGGTTTGTGCCA | 2.64 |
| TCATATAGGTAAACAGGTGAAAGTCCGTAAGTTA | 1.08 |
| CGAACGAGAGCATGAGTTGATAGCAAATGCCGAT | 0.0684 |
| ACTTACGGGTCAACGAGGTTATGGCACGCGTATA | 1.34 |
| ATCGACAGGTCGACGAGGTGAGTATACACCGTTT | 0.221 |
| CAAACTAGGTCACAGAGGTCAAAGTCCGTGCGTA | 2.19 |
| CCTACTGGGCCAAAGGTCAATGATTCCAATGCTC | 1.6 |
| GCTGCTAGGTCAAATGATGGTCAGCTAAAGCTCG | -0.0492 |
| AGAATGAGTTTATACGTAGATCAGGGAAGAAAGT | 0.757 |
| TGAATGAGGGTATAAGATCAGGGAACGTTGCAAA | 0.938 |

| Sequence | PBM binding z-score |
| --- | --- |
| CCTCGGAGGACAACAGGAGGTCAGTGCTGCCAGA | -1.04 |
| TAGCCTAGGTCAGATCGGGCCAGTATGCGCTATA | -0.699 |
| CCTTTCGGGTCAAGGTTATAGCACGGGTGGTACG | 0.691 |
| GGAACGAGGGCAAAGCTGATAGCATCTGTCGACG | 0.774 |
| TAGCCTAGGTCATTGGGGCAGTATAGTACGCATC | 0.832 |
| ATCTCTAGGTAAGAGTCAGTTCAGTGAAGAACGC | 0.489 |
| AGAATGAGGTTAAGATCAGGCAAACAGAATACAT | 0.992 |
| TTACGAAGGTGAAGGTCGTTGATCCCTCTGTAGA | 0.0113 |
| AGAATTAGGTTATTAAGATCAGGGAATTGCGGTC | 1.55 |
| GGAACGAGGGCATTCCAGTTGATAGCATGGCGAT | 0.37 |
| TCTTGTAGTTCAAAGGTTAAGAAAGCCGAAGCCT | 0.125 |
| AATACAGGGTCACTAGGCCAGCGTAGGTACGAAT | 1.74 |
| CCTACTGGGCCATCAGCTCATTGATATCAACGTT | -0.394 |
| TAGCCTAGGTCATTCAGGGGCCAGTATTGAAAGC | -0.277 |
| TCTTGTAGATCAAAGGTTAGGAAAGCCGAAGCCT | 0.503 |
| GCGACTGAGGCATCAGCAGGTTACCATAACTTAA | -1.15 |
| ACACCAAGGTGATCGTGAGGTCGTTGATACTAAC | -0.599 |
| TAGCCTAGGTCATGGGCCAGTCTACCACGCGAAC | 0.44 |
| CGGCAAAGTTCAACTAAGGTAACGTAAAGCACGC | -0.451 |
| CGTCCAAGGTCAGAAAGGTCAGTGAATGCCGAGT | -0.203 |
